The structures appear in SMILES notation. In all, about 52,000 compounds went through this assay and about 1,700 (3.3%) were called active. No stated cut-off is given here; in the data, active means survival mostly below about 52% (no sharp cut-off); inactive means mostly above about 56%. Shown is part of a subset that was picked to be rich in actives.

The source of these data is PubChem BioAssay AID463173 (ICCB-Longwood Screening Facility, Harvard Medical School, 2010).

The test concerns Wild type. Briefly: growth inhibition of S. aureus wild type versus tarO mutant, primary screen, teichoic acid synthesis inhibitors, RN4220, OD600 (AID 463173). The note with it: S. aureus RN4220 wild type/DeltatarO growth, OD600, 18 h, stronger effect = lower value, screened at 18.75 µg/mL (by protocol).
As to `COc1ccccc1NC(=O)CSc1ncc(CO)n1Cc1ccc(F)cc1`, the survival is 121% (inactive). On to `COc1cc(Cn2c(=O)sc3ccccc32)ccc1OC(C)C`, for which the survival was 41% (inactive).

On to `O=C(Nc1ccc(N2CCN(c3ccc(F)cc3)CC2)c(C(=O)O)c1)c1ccccc1F`, for which the survival is 76% (inactive). With `COc1ccc(-c2nc(CSCC(=O)N3CCN(c4ccc(OC)cc4)CC3)c(C)o2)cc1`, the survival is 81% (inactive). The figure for `COc1cc(OC)c(NC(=O)CSc2nccn2C)cc1Cl` is 75% (inactive); for `Cc1ccc(-n2ncc3c(N(CCO)Cc4ccccc4)ncnc32)cc1` it is 0% (active).

As for `COc1ccc(OCC(=O)N(Cc2cccs2)c2ccc(OC)cc2)cc1`, the survival was 85% (inactive). The figure for `COc1ccc(OC)c(S(=O)(=O)NCCc2csc3nc(-c4ccccc4)nn23)c1` is -3% (active); for `COC(=O)/C=C1/C(=O)N(C(C)=O)c2ccccc21` it is 108% (inactive); for `Cc1ccc(NC(=O)C2CCN(C(=O)c3cnn(-c4ccccc4)c3-n3cccc3)CC2)cc1C` it is 84% (inactive). The value for `Cc1ccc(CCNC(=O)CCSCc2ccc(Cl)cc2)cc1` was 72% (inactive); that for `CCCNC(=O)c1c(NC(=O)c2ccccc2)sc2c1CCC(C(C)(C)C)C2` (configuration not stated) was 2% (active); that for `CCCOc1ccc(CNC(=O)Cn2cc3c(n2)-c2c(oc(C(=O)N4CCOCC4)c2C)CC3)cc1` was 96% (inactive).

`Cc1cc(C)cc(C(=O)Nc2cc(C(F)(F)F)ccc2N2CCN(c3ccccc3)CC2)c1`: the survival was 78% (inactive).

`C/C(=N\NC(=O)COc1ccccc1)C1C(=O)c2ccccc2C1=O`: the survival is 107% (inactive). The figure for `CS(=O)(=O)CCC(C(=O)Nc1cccc(C(F)(F)F)c1)N1Cc2ccccc2C1=O` (configuration not stated) is -1% (active); for `Cc1ccc(CNC(=O)C2CCN(Cc3nc(-c4cccc(Br)c4)oc3C)CC2)cc1` it is 75% (inactive).

On to `Cc1ccc(NC(=O)NCCOCCn2c(=O)oc3ccccc32)c(C)c1`, for which the survival is 88% (inactive).

`Cc1sc(NC(=O)C2c3ccccc3Oc3ccccc32)c(C(=O)OC(C)C)c1C`: the survival was 62% (inactive).

For the compound `COc1ccc(NC(=O)c2ccc(-c3cccc(Cl)c3C)o2)cc1`, the survival was 44% (inactive).

As to `CCOc1ccc(CCNC(=O)C2CCN(Cc3nc(-c4ccccc4C)oc3C)CC2)cc1OCC`, the survival is 81% (inactive). The figure for `Cc1ccc(-c2nc(NC(=O)CSc3ncnc4sc5c(c34)CCC(C)C5)ns2)cc1` (configuration not stated) is 75% (inactive); for `Cc1cc(C)n(C(=O)CCCC(=O)O)n1` it is 96% (inactive); for `O=C(c1cccn1-c1nnc(N2CCCC2)s1)N1CCN(c2ccccc2)CC1` it is 19% (inactive).

Consider `O=C(CN1CCC(NC(=O)C2CCCCC2)CC1)Nc1cccc(F)c1`, for which the survival is 111% (inactive). The figure for `CC(C)(C)OC(=O)N1CCC(c2c(C(=O)NCCN3CCOCC3)cnn2-c2ccccc2)CC1` is 64% (inactive); for `COc1cc(C2CC(=O)Nc3c2c(=O)[nH]c2ncnn32)ccc1O` (configuration not stated) it is 77% (inactive); for `O=C(NCc1ccccc1)c1nc(S(=O)(=O)Cc2ccc(F)cc2)ncc1Cl` it is -5% (active).

On to `CCOC(=O)c1nc(Nc2ccc(C(C)=O)cc2)c2ccccc2n1`, for which the survival was 81% (inactive). The value for `CCC(C)NS(=O)(=O)c1ccc(N2CCCCS2(=O)=O)cc1` (configuration not stated) was 135% (inactive). The figure for `COc1ccc2c(c1)c1c(c(=O)n(-c3ccc(C)cc3)c(=O)n1CC(=O)Nc1cc(C)ccc1C)n2C` is 115% (inactive). As for `Cc1c(CCNS(=O)(=O)c2ccccc2)sc2nc(-c3ccc(Cl)cc3)nn12`, the survival was 1% (active).

Consider `CC1=Nc2cc(C(=O)N3CCC(C)CC3)ccc2Sc2ccc(Cl)cc21`, for which the survival was 81% (inactive). On to `COc1cc2c(cc1OC)C(COc1ccccc1OC)N(C(=O)c1ccc(S(=O)(=O)N3CCCC3)cc1)CC2` (configuration not stated), for which the survival was 0% (active). Regarding `Cc1ccc(OC(=O)c2cc(-c3ccccc3)nc3ccc(C)cc23)cc1`, the survival was 61% (inactive).

Turning to `COc1ccc(OCC(=O)OCc2cc(=O)n3nc(-c4cccs4)sc3n2)cc1`, the survival was 87% (inactive). The value for `CCc1ccccc1NC(=O)CCCN1C(=O)CCn2nc(-c3cn(C)c4ccccc34)cc21` was 134% (inactive); that for `Cc1cc(OCC(=O)NCC2(N3CCN(C)CC3)CCCCC2)cc(C)c1Cl` was 80% (inactive). Turning to `Cc1ccc(Nc2sc(C(=O)c3ccccc3)c(N)c2C(=O)NC(C)C)cc1`, the survival was 78% (inactive).

Consider `Nc1nn(-c2ccccc2)nc1C(=O)OCc1ccccc1`, for which the survival was 85% (inactive). The figure for `CC1=CC(C)C2C(=O)N(c3ccccc3)C(=O)C2C1` (configuration not stated) is 111% (inactive). The value for `Cc1ccc(Cl)cc1N1CCN(CCNC(=O)Nc2ccc(Cl)cc2)CC1` was -6% (active); that for `O=C(/C=C/c1ccc(Cl)cc1)N1CCC(c2nc3ccccc3o2)CC1` was 120% (inactive); that for `Cc1ccc(CNC(=O)c2cc3c(=O)oc4ccc(C)cc4c3s2)cc1` was 88% (inactive). Consider `Cc1nnc(NC(=O)CCCN2C(=O)/C(=C/c3cccs3)SC2=S)s1`, for which the survival is 107% (inactive).

Take `CC(=O)c1cccc(NC(=O)CCn2nc(C)c(S(=O)(=O)N3CCCCC3)c2C)c1`: the survival is 159% (inactive). The figure for `CC(C)(C)NC(=O)CCSc1nc(-c2ccc3c(c2)OCO3)cc(C(F)(F)F)n1` is 4% (active); for `CCc1nc2ccccc2n1CCCCOc1cccc(C)c1` it is 12% (active). The figure for `COC(=O)CNC(=O)N1CCN(S(=O)(=O)c2ccc3c(ccn3C)c2)CC1` is 79% (inactive); for `CCOc1ccc(OCC)c(NC(=O)c2cc(CN3CCOCC3)on2)c1` it is 72% (inactive). Take `COC(=O)c1ccc([C@H]2Nc3ccc(S(=O)(=O)Nc4cccc(C)c4)cc3[C@H]3C=CC[C@H]32)cc1`: the survival is 68% (inactive). The value for `Cc1ccc(-c2nc3ccc(Cl)cn3c2Nc2ccccc2C)s1` was 94% (inactive); that for `O=C(NCCc1ccc(Cl)cc1)C1CCN(c2ncnc3c2nc2n3CCCCC2)CC1` was 80% (inactive).

`COc1ccc(-c2cc(C)no2)cc1S(=O)(=O)N1CCc2ccccc21`: the survival was 76% (inactive). The value for `Cc1ccc(-c2nc(CN(C)C)cc(CN(C)C)c2O)cc1` was 121% (inactive); that for `Cc1ccc(C)c(NC(=O)Cn2ncc3c([nH]c4ccccc43)c2=O)c1` was 45% (inactive). In the case of `CCN(CC)C(=O)CSc1nsc(SCC(=O)N(CC)CC)c1C#N`, the survival was 102% (inactive). The figure for `CCCCN(CC)C(=O)Cn1ncc2c3ccccc3n(CCC)c2c1=O` is 98% (inactive); for `CN(Cc1ccccc1)c1nc(-c2ccc(F)cc2)cc(C(F)(F)F)n1` it is 80% (inactive); for `O=C(Nc1ccccc1O)c1cccc(S(=O)(=O)Nc2ccccc2O)c1` it is 108% (inactive). As for `CCOC(=O)c1c(NC(=O)c2ccc(F)cc2)sc2c1CCC(CC)C2` (configuration not stated), the survival was 3% (active). The value for `CCOc1ccc(-c2nc(SCC(=O)Nc3cc(F)ccc3F)n3[nH]c(=O)cc3n2)cc1` was 77% (inactive); that for `CCOc1ccc2c(c1)[C@@H]1C=CC[C@@H]1[C@H](c1ccccc1Cl)N2` was 0% (active). The value for `COc1ccc(C(=O)N2c3ccc(C)cc3C(C)(c3ccccc3)CC2(C)C)cc1` (configuration not stated) was 45% (inactive); that for `CC(=O)N1CCc2cc(S(=O)(=O)NC(CC(C)C)C(=O)NCCc3cccc(C)c3)ccc21` (configuration not stated) was 76% (inactive); that for `O=C(Oc1ccccc1-c1nc(-c2ccccc2)no1)c1ccccc1` was 100% (inactive). The figure for `CCOC(=O)c1c(S(=O)(=O)NCC(=O)Nc2cccc(SC)c2)c(C)n(C)c1C` is 70% (inactive); for `COc1cccc(Nc2sc(C(=O)c3ccc(Cl)cc3)c(N)c2C(=O)NCCc2ccc(OC)c(OC)c2)c1` it is 75% (inactive).

For `CCn1c2ccccc2c2cc(CN3CCN(Cc4cc(OC)c(O)c(OC)c4)CC3)ccc21`, the survival was 54% (inactive). `CC(C)Sc1nc2sc3c(c2c(=O)n1Cc1ccccc1)CCCC3`: the survival was 5% (active). The value for `CCc1ccccc1N1CC(c2nc3ccccc3n2CCC2CCCCC2)CC1=O` (configuration not stated) was 25% (active); that for `CCOC(=O)c1cnc2cc(C(F)(F)F)ccc2c1N1CCN(c2cccc(Cl)c2)CC1` was 55% (inactive); that for `CCc1ccc2occ(CC(=O)N(Cc3ccccc3)C3CCS(=O)(=O)C3)c2c1` (configuration not stated) was 77% (inactive). The figure for `CS(=O)(=O)N(CC(=O)N1CCCC1)c1cccc(Cl)c1Cl` is 97% (inactive); for `COc1cccc(NC(=O)CCc2nc3c(C)nn(-c4ccc(C)cc4)c3n(C)c2=O)c1` it is 72% (inactive); for `Cc1ccc2nc(Nc3ccc(Br)cc3)nc(-c3ccccc3)c2c1` it is 56% (inactive). Turning to `COc1ccc(CNC(=O)CSc2n[nH]c(-c3ccc(OC)cc3)n2)cc1`, the survival was -6% (active). The value for `COc1cc(NC(=O)C(CC(C)C)NS(=O)(=O)c2ccc3c(c2)oc(=O)n3C)c(C(=O)O)cc1OC` (configuration not stated) was 124% (inactive); that for `CC(C)OCCCNC(=O)Cc1ccc(NC(=O)N2CCCCc3ccccc32)cc1` was 77% (inactive). The value for `CC1(C)NC(=O)N(CC(O)CN2C(=O)NC(C)(C)C2=O)C1=O` was 117% (inactive); that for `COc1ccc(N2CC(NC(=O)/C=C\c3ccccc3)CC2=O)cc1` (configuration not stated) was 101% (inactive).

For `CC(C)(C)n1nnnc1C(c1ccc2ncccc2c1)N1CCc2ccccc21` (configuration not stated), the survival is 111% (inactive).

As for `CCOc1ccccc1NS(=O)(=O)c1cnc(N)nc1`, the survival was -3% (active). The value for `COc1ccc(N2CCN(CCCNC(=O)c3cnn(-c4ccc(F)cc4)c3-n3cccc3)CC2)cc1` was 77% (inactive); that for `Cc1cc(NCCN(C)C)c2ccccc2n1` was 106% (inactive); that for `COc1ccc(CNC(=O)CCc2c(C)c3cc4c(C)coc4c(C)c3oc2=O)cc1OC` was 82% (inactive). The figure for `Cc1ccc(NC(=O)CN2C(=O)COc3ccc(S(=O)(=O)N4CCCCC4)cc32)cc1N(C)C` is 106% (inactive).
